# Measured values reported in ChEMBL document CHEMBL1201862, “PubChem BioAssay data set” (2004).
# Out of some 400,000 compounds screened, about 2,100 (0.53%) were called active. About 14% were inconclusive and are not listed. The rule behind the calls is not given here. Only a selection was taken, and actives are over-represented in it overall.
# Biological target: Ataxin-2 (Homo sapiens) (UniProt Q99700)
# Test: qHTS for Inhibitors of ATXN expression.
# Assay type: functional
# Sequence of Ataxin-2 (Homo sapiens) (Q99700 whole entry): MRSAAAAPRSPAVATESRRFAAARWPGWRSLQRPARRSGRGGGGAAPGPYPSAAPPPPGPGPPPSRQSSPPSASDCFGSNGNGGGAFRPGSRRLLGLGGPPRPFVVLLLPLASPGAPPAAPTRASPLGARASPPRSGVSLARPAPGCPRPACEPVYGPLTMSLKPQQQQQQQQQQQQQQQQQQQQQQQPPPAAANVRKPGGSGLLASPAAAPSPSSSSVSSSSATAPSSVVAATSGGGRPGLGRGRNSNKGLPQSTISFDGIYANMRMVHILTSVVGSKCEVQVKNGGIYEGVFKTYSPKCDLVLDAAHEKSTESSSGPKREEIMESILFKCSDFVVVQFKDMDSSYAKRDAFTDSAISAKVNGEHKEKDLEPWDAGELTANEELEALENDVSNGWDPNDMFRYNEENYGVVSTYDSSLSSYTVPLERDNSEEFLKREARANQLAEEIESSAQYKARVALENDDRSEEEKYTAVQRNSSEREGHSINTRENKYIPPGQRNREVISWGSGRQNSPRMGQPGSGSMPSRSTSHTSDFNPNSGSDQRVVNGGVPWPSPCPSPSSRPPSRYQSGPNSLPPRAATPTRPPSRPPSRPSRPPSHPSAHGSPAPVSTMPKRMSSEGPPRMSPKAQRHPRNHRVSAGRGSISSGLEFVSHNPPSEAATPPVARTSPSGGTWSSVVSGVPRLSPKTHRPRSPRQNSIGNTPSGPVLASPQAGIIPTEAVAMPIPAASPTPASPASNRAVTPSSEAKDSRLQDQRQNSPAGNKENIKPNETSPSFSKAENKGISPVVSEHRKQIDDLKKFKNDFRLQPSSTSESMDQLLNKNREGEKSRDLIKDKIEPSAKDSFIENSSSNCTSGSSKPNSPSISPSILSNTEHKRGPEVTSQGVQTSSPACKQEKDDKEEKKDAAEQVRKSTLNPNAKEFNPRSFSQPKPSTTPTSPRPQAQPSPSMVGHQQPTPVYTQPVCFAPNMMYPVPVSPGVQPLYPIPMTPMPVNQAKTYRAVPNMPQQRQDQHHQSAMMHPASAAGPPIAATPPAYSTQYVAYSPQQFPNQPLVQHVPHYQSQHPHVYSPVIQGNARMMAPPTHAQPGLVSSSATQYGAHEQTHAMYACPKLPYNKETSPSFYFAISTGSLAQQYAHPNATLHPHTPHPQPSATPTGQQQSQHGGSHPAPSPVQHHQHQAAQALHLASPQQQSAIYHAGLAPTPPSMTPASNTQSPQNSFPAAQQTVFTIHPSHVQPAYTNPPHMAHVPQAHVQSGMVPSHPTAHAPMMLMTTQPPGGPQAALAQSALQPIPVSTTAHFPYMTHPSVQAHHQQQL
row,Compound,Potency
1,CC(=O)N1CCN(c2ccc(NC(=O)c3cccc(F)c3)cc2)CC1,inactive
2,COc1cc2ccc(=O)oc2c(O)c1O,inactive
3,Cn1c(C(=O)NCc2ccccn2)cc2c(=O)n3ccccc3nc21,inactive
4,COC(=O)CS(=O)(=O)c1nnc([C@H](Cc2ccccc2)NC(=O)OC(C)(C)C)o1,39.8 µM (active)
5,COc1ccc(C=CC(=O)c2ccc3cc(OC)c(OC)cc3c2)cc1OC,inactive
6,O=C(Nc1nc2n(n1)C(c1ccc(Cl)cc1)C=C(c1ccccc1)N2)c1ccco1 (stereo unspecified),inactive
7,NC(Cc1ccc(Cl)cc1)c1csc(Nc2ccc(C(=O)c3ccccc3)cc2)n1 (stereo unspecified),39.8 µM (active)
8,Clc1ccc(/C=N/N2CCN(Cc3ccccc3)CC2)cc1,inactive
9,CCN(C(=O)COC(=O)c1ccc(OC)c(S(=O)(=O)N(C)Cc2ccccc2)c1)C1CCS(=O)(=O)C1 (stereo unspecified),inactive
10,C=C(C(=O)c1ccccc1)C(c1ccccc1)C(C)C(=O)c1ccccc1 (stereo unspecified),31.6 µM (active)
11,COCCCNC(=O)/C(C#N)=C/c1c(N2CCN(C)CC2)nc2ccccn2c1=O,inactive
12,Cc1c(CC(=O)N2CCN(C(=O)C3COc4ccccc4O3)CC2)c(=O)oc2c(C)c(O)ccc12 (stereo unspecified),inactive
13,Cc1[nH]c2ccccc2c1C(=O)CN1C(=O)NC2(CCCCCC2)C1=O,inactive
14,COc1ccccc1NC(=O)CCC(=O)OC(C)C(=O)c1ccccc1 (stereo unspecified),inactive
15,COc1cc(C(CC(=O)Nc2ccc(Cl)cn2)N2Cc3ccccc3C2=O)cc(OC)c1OC (stereo unspecified),inactive
16,Cc1ccc(C(=O)OCn2ncc(Cl)c(Cl)c2=O)cc1,20 µM (active)
17,COCc1cc(C)nc2sc(C(=O)Nc3ccccc3Br)c(N)c12,inactive
18,COc1ccc(C(=O)NCCNc2nc3c(C)cccc3cc2C#N)cc1OC,inactive
19,O=C(CSc1cccc2cccnc12)N/N=C/c1cccnc1,39.8 µM (active)
20,COc1ccc(C(=O)c2sc(Nc3ccccc3)nc2N)cc1OC,inactive
21,COc1ccc([C@H]2/C=C\CN(C(=O)CC(C)(C)C)[C@@H](C)C(=O)N2Cc2ccc(F)cc2)cc1,35.5 µM (active)
22,Cc1cc(Cl)ccc1C(=O)C1CCCN(C(=O)/C=C/c2cnn(C)c2)C1 (stereo unspecified),inactive
23,CC(NC(=O)c1cc2c(=O)n3ccccc3nc2n(C(C)C)c1=N)c1ccccc1 (stereo unspecified),inactive
24,COc1ccc(CNc2nc3ccccc3n2C)c(OC)c1,inactive

row,Compound,Potency
1,Fc1ccc(-[n+]2nc(Nc3ccccc3)sc2-c2c(Cl)cccc2Cl)cc1,20 µM (active)
2,O=C(Nc1cccc(Cl)c1)NC1CC2CCC(C1)N2Cc1ccco1 (stereo unspecified),inactive
3,COc1cc2cc(CNc3ccccc3)c(=O)n(CC(=O)Nc3ccccc3)c2cc1OC,inactive
4,CCOCCCNC(=O)CN1CCN(S(=O)(=O)c2ccc3c(c2)CCC3)CC1,inactive
5,C=CCn1cc[n+](-c2nc3ccccc3nc2[N-]S(=O)(=O)c2cccs2)c1,inactive
6,C#CCOCCOCCOCCNc1nc(N2CCN(C(=O)CCCCCCCCCCNC(=O)[C@H](CCCCN)n3cc(C)nn3)CC2)nc(N2CCN(C(=O)CCCCCCCCCCNC(=O)[C@@H]([C@H](C)O)n3cc(C)nn3)CC2)n1,22.4 µM (active)
7,CCc1cc(=O)oc2cc3occ(-c4ccc(OC)c(F)c4)c3cc12,22.4 µM (active)
8,COc1ccc(C2C=C(c3ccccc3)Nc3nc(CCCO)nn32)cc1 (stereo unspecified),inactive
9,CC(OC(=O)C1COc2ccccc2O1)C(=O)c1ccccc1 (stereo unspecified),inactive
10,CC1CN(CCOCCSc2ccc(Cl)cc2)CC(C)O1 (stereo unspecified),inactive
11,O=S(=O)(Nc1cc2nc3ccccc3nc2n1Cc1ccccc1)c1ccc(Cl)cc1,inactive
12,O=C(Nc1ccccc1)c1nsnc1C(=O)Nc1ccccc1,inactive
13,O=C1CN(C(=O)NCC(=O)N2CCCC2)c2ccccc2N1,inactive
14,O=C(COc1ccc(F)cc1Cl)NC1CCCCCC1,inactive
15,O=C(Nc1ccc(Cl)cn1)c1ccccc1SCc1ccccc1,inactive
16,CCCCNC(=O)c1ccc(/C=C2\Oc3ccccc3N(C)C2=O)cc1,inactive
17,O=C(Nc1ccc(C(=O)NCCCN2CCN(c3ccc(F)cc3)CC2)cc1)C1=CSCCO1,inactive
18,CCOc1ccc(-c2csc(/C(C#N)=C\c3ccc(O)c([N+](=O)[O-])c3)n2)cc1,8.91 µM (active)
19,Oc1c(Br)cc(/C=N/Nc2ccc(Cl)nn2)cc1Br,inactive
20,CCSc1nnc(NC(=O)c2ccccn2)s1,25.1 µM (active)
21,O=c1oc2c(CN3CCN(CCO)CC3)c(O)ccc2cc1-c1ccccn1,inactive
22,Cc1ccc(CSc2nnc([C@@H]3CCCN3C(=O)OC(C)(C)C)o2)cc1,inactive
23,O=C(/C=C/c1cccc(Cl)c1)OCC(=O)c1ccc[nH]1,inactive
24,Cc1ccc(CNC(=O)c2sc3nc(-c4ccc(F)cc4)ccc3c2N)cc1,inactive

row,Compound,Potency
1,N#C/C(=C/c1ccc(F)cc1)c1nnc(NC(=O)c2ccccc2)s1,inactive
2,Nc1cccn2c(-c3ccc(Cl)cc3)cnc12,inactive
3,C/C(=N\Nc1cccc(C(F)(F)F)c1)c1ccc(O)cc1,inactive
4,O=C(NCCCCCCCN1CCCCCCC1)C(C1CCCCC1)C1CCCCC1,21.2 µM (active)
5,CCn1c(COc2cccc(C)c2)nnc1SCC(=O)NC1CCCC1,inactive
6,Cc1cc(NC(=O)CCC(=O)N(CC(=O)NC2CCCC2)Cc2ccccc2Cl)no1,inactive
7,CCOC(=O)NN=C1c2ccccc2-c2nc3nonc3nc21,3.77 µM (active)
8,CC1C(=O)N2CCCc3cc(NC(=O)CC(C)(C)C)cc1c32 (stereo unspecified),inactive
9,COc1ccc(-c2n[nH]c(S)n2)cc1OC,inactive
10,COc1ccc(/C=C2\SC(=S)N(CCCC(=O)Nc3cc(C)on3)C2=O)cc1OC,inactive
11,O=C(NC1CCCCC1)Sc1ccc(Cl)cc1,35.5 µM (active)
12,CC(C)NS(=O)(=O)c1ccc(NC(=O)C(C)OC(=O)C2CCC2)cc1 (stereo unspecified),inactive
13,O=C(CN1CCN(Cc2ccccc2)CC1)Nc1ccc2c(c1)CCC2,inactive
14,O=C(c1cccs1)N1CCN(C(=O)c2cccs2)C1=S,39.8 µM (active)
15,O=C(NCCCn1ccnc1)C(=O)NCC1OCCN1S(=O)(=O)c1ccc(F)cc1 (stereo unspecified),inactive
16,O=C(NCc1ccco1)c1cc(NS(=O)(=O)c2cccc([N+](=O)[O-])c2)ccc1O,inactive
17,COC(=O)c1[nH]c2ccc(Br)cc2c1NC(=O)C(C)N1CCN(C2CCCCC2)CC1 (stereo unspecified),39.8 µM (active)
18,CCOC(=O)Cc1c(C)c2ccc(N(CC)CC)cc2oc1=O,inactive
19,COc1cccc2sc3cc(NCC[C@@H]4CCCN4C)ccc3c(=O)c12,inactive
20,CCc1nc2ccccc2c(C(=O)OCC(=O)C(C)(C)C)c1C,inactive
21,O=c1c2ccccc2nc(/C=C/c2cc(Br)ccc2O)n1CCCO,inactive
22,CCOC(=O)c1c(C)oc2c1c(C(c1cccnc1)N1CCOCC1)c(O)c1ccccc12 (stereo unspecified),39.8 µM (active)
23,NC1=NC(=O)C(Cc2ccc(Br)cc2)S1 (stereo unspecified),inactive
24,N#CC(=C(O)COC(=O)CCC1CCCCC1)c1nc2ccccc2[nH]1,39.8 µM (active)

row,Compound,Potency
1,COc1ccc(-c2cc(=O)oc3cc(OC(=O)C4CCCCC4)ccc23)cc1,inactive
2,CCN(CC)c1ccc(N=Nc2nc[nH]n2)cc1,10 µM (active)
3,CC(=O)Nc1ccc(S(=O)(=O)Nc2nc3nc(-c4ccccc4)cc(-c4ccccc4)n3n2)cc1,inactive
4,COc1ccc(CN2CCN(CC3CC3)CC2CCO)c(C)c1C (stereo unspecified),inactive
5,NNC(=O)c1cccc(Cn2cc(Br)c([N+](=O)[O-])n2)c1,inactive
6,CCCC(O)(CCC)C(=O)NN(C(=O)CCl)c1cccc(C)c1,21.2 µM (active)
7,CCCCc1c(Cc2ccccc2)ncn1CCc1ccccc1OC,15.8 µM (active)
8,CC(=O)Nc1nnc(COc2ccc(Cl)cc2)s1,inactive
9,Cc1cc(-c2sccc2Br)nc(-n2cccc2)n1,inactive
10,COc1cccc2c1C(=O)c1c(O)c3c(c(O)c1C2=O)CC(O)(C(C)=NNC(=O)c1ccc(Cl)c(Cl)c1)CC3OC1CC(N)C(O)C(C)O1 (stereo unspecified),2.67 µM (active)
11,Cc1noc(/C=C/Nc2ccc(F)cc2F)c1[N+](=O)[O-],inactive
12,COc1ccccc1NC(=S)NC(=O)CCc1ccccc1,inactive
13,OC[C@@H]1[C@@H](c2ccc(F)cc2)C(c2cccc(Cl)c2)=NN1c1ccccc1,inactive
14,CCN(C(=O)CSc1nnc(C2CC2)n1-c1ccccc1)C1CCS(=O)(=O)C1 (stereo unspecified),inactive
15,COc1ccc(CCN2C(=O)CC(C(N)=O)S/C2=N\c2ccccc2)cc1 (stereo unspecified),inactive
16,COc1cc(/C=C/c2ccc3cccc(OC)c3n2)c(OC(C)=O)c([N+](=O)[O-])c1,35.5 µM (active)
17,Cc1nc2nc(-c3ccc(Cl)cc3)cn2nc1C,inactive
18,Cc1ccc(S(=O)(=O)N(C)c2ccc(OC(=O)c3cccs3)cc2)cc1C,inactive
19,COc1ccccc1-n1nnnc1S(=O)(=O)Cc1ccc(Cl)cc1,25.1 µM (active)
20,Cc1ccc(-c2cc(C(=O)NN3CCOCC3)c3cc(Br)ccc3n2)o1,inactive
21,CCN(CC)c1ccc(N)cc1,31.6 µM (active)
22,Cc1cc(Br)ccc1NC(=O)CNC(=O)c1cnn(C)c1,inactive
23,CC1CC(C)(C)N=C(S)N1CCC(=O)N1CCN(c2ccccc2)CC1 (stereo unspecified),inactive
24,CN(C)c1ccc(/C=C/c2ccc3c4ccccc4ccc3[n+]2-c2ccccc2)cc1,11.9 µM (active)
